# Results filed as inconclusive are left out. A call without a number means that no potency is given here. Calls of active or inactive are those of the source. Calls come from the whole dose curve; as a rule, active = well fitted curve in the direction sought with a large enough effect; inconclusive = small, poorly fitted or top-dose-only effect, or another doubt; inactive = no such curve, though single readings can be large; an effect the other way counts as inactive or inconclusive.
# Molecular target: Aldehyde dehydrogenase, mitochondrial (Homo sapiens) (UniProt P05091)
# Experiment: qHTS for Inhibitors of the Aldehyde Dehydrogenase Family (ALDH2) Primary screen (AID 2061308); note: nearly all actives have a fitted effect of over 55% in size
# Conditions: ALDH2 enzyme inhibition qHTS, 1536-well; series mostly up to 56 µM
row,SMILES,Potency
1,CN1CCOC(c2ccccc2)c2ccccc2C1 (stereo not drawn),inactive
2,OC1CCC(Nc2nc(-c3ccccc3)nc3[nH]ccc23)CC1 (stereo not drawn),inactive
3,CN(CCc1ccc(Nc2ncc(-c3cccnc3)s2)cc1)Cc1ccccc1,inactive
4,Cc1ccc2[nH]c(=O)c(C3=NN(C(=O)CCC(=O)O)C(c4ccc(Br)cc4)C3)c(-c3ccccc3)c2c1 (stereo not drawn),inactive
5,Cc1nc(C)c(-c2ccc(C3CCC(CC(=O)O)CC3)cc2)nc1C(N)=O (stereo not drawn),inactive
6,CCN(CC)C(=O)C(c1ccccc1)N1CCN(c2ccc(NC(=O)c3ccccc3-c3cccnc3)cc2F)CC1 (stereo not drawn),inactive
7,CN(C)c1nc(Cc2ccc(NC(=O)c3ccc(C(F)(F)F)cc3)cc2)nc(N(C)C)c1CC(=O)O,inactive
8,CC(=O)N(C)C1(c2ccccc2)CCN(CCC[C@]2(c3ccc(Cl)c(Cl)c3)CCCN(C(=O)c3ccccc3)C2)CC1,inactive

# Molecular target: Retinaldehyde dehydrogenase 3 (Homo sapiens) (UniProt P47895)
# Experiment: qHTS for Inhibitors of the Aldehyde Dehydrogenase Family (ALDH1A3) Validation screen (AID 2061312); note: nearly all actives have a fitted effect of over 45% in size
# Conditions: ALDH1A3 enzyme inhibition qHTS validation, fluorescence; series mostly up to 84.7 µM
row,SMILES,Potency
1,OCC(O)CN1CCN(c2ccccc2)CC1 (stereo not drawn),inactive
2,Fc1ccc2c(CCNCc3cccc(OCC(F)(F)C(F)F)c3)c[nH]c2c1,inactive
3,O=S(=O)(NC1CCC(c2cc(F)ccc2F)(S(=O)(=O)c2ccc(Cl)cc2)CC1)C(F)(F)F (stereo not drawn),inactive
4,CC(=O)Nc1cccc(Nc2ncnc(N3CCC(OCc4ccc(OC(F)(F)F)cc4)CC3)n2)c1C,inactive
5,CC(=O)O[C@]1(C(C)=O)CC[C@H]2[C@@H]3CCC4=CC(=O)CCC4=C3[C@@H](c3ccc(N(C)C)cc3)C[C@@]21C,inactive
6,O=C(NCCCN1CCOCC1)c1cnn2c(-c3ccccc3)cc(-c3ccccc3)nc12,inactive
7,COc1cccc(C(=O)NCCNc2nc3cc(C)cc(C)c3cc2C#N)c1,inactive
8,CC(C)(C)c1ccc(CNC(=S)NCc2ccc(NS(C)(=O)=O)c(F)c2)cc1,inactive
9,CC(=O)NC1=NN(C(C)=O)C(C)(c2ccccc2)S1 (stereo not drawn),inactive
10,COc1ccc(C(=O)n2c(C)c(Cc3cccc(O[C@@H](C)C(=O)O)c3)c3cc(OC(F)(F)F)ccc32)cc1,inactive
11,O=C(NCC1CCN(Cc2cccc(Cl)c2)CC1)[C@@H]1CCCN(c2ncnc3c2nc2n3CCCC2)C1,inactive
12,COc1cc(N2CCOCC2)ccc1NC(=O)c1csc(-c2cccnc2)n1,inactive
13,CNS(=O)(=O)CC1CCC(N(C)c2ncnc3[nH]ccc23)CC1 (stereo not drawn),inactive
14,Cc1noc(C)c1-c1cc(O)cc(C(O)c2ccccc2)c1 (stereo not drawn),inactive
15,CCOC(CN1CCN(CC(C)C(=O)c2ccccc2)CC1)c1ccccc1 (stereo not drawn),inactive
16,O=c1[nH]cnc2c1ncn2[C@@H]1O[C@H](CO)[C@@H](O)[C@H]1O,inactive
17,CN(C)C(=O)NC1(c2ccccc2)CCN(CCC[C@]2(c3ccc(Cl)c(Cl)c3)CCCN(C(=O)c3ccccc3)C2)CC1,inactive
18,Cn1c2ccc(F)cc2c2c(C(=O)N3CCCC3)cn(-c3ccccc3)c(=O)c21,inactive
19,O=C(NCc1ccccn1)Nc1nnc(-c2ccco2)o1,inactive
20,Cc1nc2cc(-c3cc(F)cc(C#N)c3)ccc2s1,inactive

row,SMILES,Potency
1,Cc1nc(Nc2ccc(F)cc2)nc(N2CCc3ccccc3C2C)c1C (stereo not drawn),inactive
2,Cn1c(=O)cc(N2CCCC(N)C2)n(Cc2cc(F)ccc2C#N)c1=O (stereo not drawn),inactive
3,c1ccc(Nc2nc3c(s2)CCCc2[nH]ncc2-3)nc1,inactive
4,Cc1c(C(=O)Nc2ccc(N3CC(C)OC(C)C3)nc2)cccc1-c1ccc(OC(F)(F)F)cc1 (stereo not drawn),inactive
5,CC[C@@H](c1ccc(F)c(F)c1)n1c(C(=O)OC)c(-c2ccno2)[nH]c1=S,inactive
6,Cc1ccc(C2(C(=O)N3CCC(n4nc(-c5ccccc5)oc4=O)CC3)CC2)cc1,inactive
7,COC(=O)N1CCC(n2ncc3c(N4CCOCC4)nc(-c4ccc(NC(=O)NC5CC5)cc4)nc32)CC1,inactive
8,CC(C)c1c(NC(=O)Nc2ccc(Cl)cc2)c(=O)n(-c2ccccc2)n1C,inactive
9,CCCCc1ccc(C(=O)Nc2cc(-c3ccc(Cl)cc3)nn2-c2ccc(Cl)cc2)cc1,inactive
10,CC(C)S(=O)(=O)Nc1ccc(F)c(C(=O)c2c[nH]c3ncc(-c4cccnc4)cc23)c1F,inactive
11,COc1cccc(-c2ccc([C@@H](Oc3cc(-c4ccc(C[C@H](N)C(=O)O)cc4)nc(N)n3)C(F)(F)F)cc2)c1,inactive
12,CC[C@H]1OC(=O)C[C@@H](O)[C@H](C)[C@@H](O[C@@H]2O[C@H](C)[C@@H](O)[C@H](N(C)C)[C@H]2O)[C@@H](CCN2C[C@H](C)C[C@H](C)C2)C[C@@H](C)C(=O)/C=C/C(C)=C/[C@@H]1CO[C@@H]1O[C@H](C)[C@@H](O)[C@@H](OC)[C@H]1OC,inactive
13,CN1CCOC(c2ccccc2)c2ccccc2C1 (stereo not drawn),inactive
14,OC1CCC(Nc2nc(-c3ccccc3)nc3[nH]ccc23)CC1 (stereo not drawn),inactive
15,CN(CCc1ccc(Nc2ncc(-c3cccnc3)s2)cc1)Cc1ccccc1,inactive
16,Cc1ccc2[nH]c(=O)c(C3=NN(C(=O)CCC(=O)O)C(c4ccc(Br)cc4)C3)c(-c3ccccc3)c2c1 (stereo not drawn),inactive
17,Cc1nc(C)c(-c2ccc(C3CCC(CC(=O)O)CC3)cc2)nc1C(N)=O (stereo not drawn),inactive
18,CCN(CC)C(=O)C(c1ccccc1)N1CCN(c2ccc(NC(=O)c3ccccc3-c3cccnc3)cc2F)CC1 (stereo not drawn),inactive
19,CN(C)c1nc(Cc2ccc(NC(=O)c3ccc(C(F)(F)F)cc3)cc2)nc(N(C)C)c1CC(=O)O,inactive
20,CC(=O)N(C)C1(c2ccccc2)CCN(CCC[C@]2(c3ccc(Cl)c(Cl)c3)CCCN(C(=O)c3ccccc3)C2)CC1,inactive

# Source: PubChem BioAssay (NCATS)
